Among the data in PubChem BioAssay (EPA / NIEHS) are outcome and AC50 values, retold here.

Records with an inconclusive call do not appear. Active and inactive are the calls of the source. Rule for the calls: active = hit-call score of the fitted dose curve at least 0.9, where 1 is the maximum; inconclusive = response in the unintended direction; inactive = score below 0.9.

As usually defined, the AC50 is the midpoint of the concentration-response curve, whichever way the signal moves.

The nature of the assay: ACEA_ER_AUC_viability: ACEA Biosciences xCELLigence Real-Time Cell Analysis on Estrogen Receptor Agonism for Viability (AID 2283782).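 Note: continuous compound exposure with impedance area under curve over 80 h; hit means loss of impedance signal meaning reduced cell growth or viability.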 In outline: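 T-47D human breast cells in phenol red-free RPMI1640 with 10% charcoal-stripped FBS were dosed with an 8-point 1:4 dilution series from 100 uM top final concentration, in duplicate. Impedance-based growth was followed for 80 h; AUC analysed versus DMSO.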
Take `O=C(Cl)c1ccc(Cl)cc1`: the result was inactive.
For the compound `Nc1cccc2ccccc12`, the AC50 is 80.2 µM (active).
On to `ClCc1ccccn1`, for which the AC50 is 50 µM (active).
With `Clc1nc(Cl)nc(Cl)n1`, the compound was classed as inactive.
`NC(=S)Nc1ccccc1`: the AC50 is 60.6 µM (active).
On the same count and under the same terms, the figure for `COC(=O)Cc1ccccc1` is 30.7 µM (active); for `C[C@H]1O[C@@H](O[C@H]2[C@@H](O)C[C@H](O[C@H]3[C@@H](O)C[C@H](O[C@H]4CC[C@@]5(C)[C@H](CC[C@@H]6[C@@H]5CC[C@]5(C)[C@@H](C7=CC(=O)OC7)CC[C@]65O)C4)O[C@@H]3C)O[C@@H]2C)C[C@H](O)[C@@H]1O` it is 0.159 µM (active); for `CC1CCCCC1NC(=O)Nc1ccccc1` (configuration not stated) it is 26.2 µM (active).
As to `CN(CCCC(=O)c1cccnc1)N=O`, the result was inactive.
Same read-out and setting: then `N#CCc1ccc(Cl)cc1`, with “inactive”.
With `ClCc1cccnc1`, the AC50 is 50 µM (active).
In the case of `C=CC#N`, the compound was classed as inactive.
As to `CC(=[OH+])/C=C(/C)[O-].CC(=[OH+])/C=C(/C)[O-].CC(=[OH+])/C=C(/C)[O-].[Al]`, the AC50 is 72.6 µM (active).
Consider `C=C(C)C#N`, for which the compound was called inactive.
On the same count and under the same terms, the entry for `Nc1ccc(Cl)cc1C(=O)c1ccccc1` is “inactive”.
For the compound `C=CCc1ccc(OC)cc1`, the compound was classed as inactive.
For `BrCCBr`, the compound was called inactive.
Regarding `COP(=S)(OC)Oc1c(Cl)cc(C)cc1Cl`, the compound was classed as inactive.
The same measure, in the same setting: then `COS(=O)(=O)c1ccc(C)cc1`, with “inactive”.
On to `O=C/C=C/c1ccccc1`, for which the outcome was inactive.
Regarding `COc1cc2c(cc1OC)[C@@]13CCN4CC5=CCO[C@H]6CC(=O)N2[C@H]1[C@H]6[C@H]5C[C@H]43`, the outcome was inactive.
The same measure, in the same setting: then `O=C(O)C(F)(F)C(F)(F)C(F)(F)C(F)(F)C(F)(F)C(F)(F)C(F)(F)C(F)(F)C(F)(F)C(F)(F)F`, with “inactive”.
